14 compounds from PubChem BioAssay (NCI) can be followed below.

Some test systems named below: T-47D breast; BT-549 breast; MDA-MB-435 melanoma; SW-620 colon; MCF7 breast; HCT-116 colon; HCC-2998 colon; KM12 colon.
Common to all, as to assay: NCI-60 one-dose screen, 48 h (100 = growth as untreated, 0 = no growth, -100 = all killed)
Conditions in all cases: 10 µM unless noted

The structures appear in SMILES notation. Compounds without any hit were thinned out: in the full panel of roughly 83,000, 20% have a hit.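 Activity criterion: percent growth below 10, measured after cells in 96-well plates were exposed to a single compound concentration for 48 hours.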 A number with no mark means an inactive call. Activity calls are given as the source filed them.

In the case of `O=C(OC(CO)C(=O)NC12CC3CC(CC(C3)C1)C2)c1ccc(Cl)cc1` (configuration not stated), the growth in the assay with T-47D breast is 92.8%; in the assay with BT-549 breast, 106%; with MDA-MB-435 melanoma, 94.6%; in the assay on SW-620 colon, 101%; with MCF7 breast, 91.8%; in the assay with HCT-116 colon it was 90.9%. Moreover, the growth in the assay on HCC-2998 colon is 113%; with KM12 colon, 111%.
Regarding `Cc1ccc2c(n1)C(=O)C(Br)=C(C1CCCC1)C2=O`, the growth in the assay on T-47D breast is 90%; in the assay with BT-549 breast it was 95.5%; with MDA-MB-435 melanoma, 108%; with SW-620 colon, 85.8%; in the assay on MCF7 breast, 89.8%; in the assay with HCT-116 colon it was 73.7%. Moreover, the growth in the assay on HCC-2998 colon was 115%; with KM12 colon it was 99.6%.
Turning to `O=c1[nH]c(-c2ccccc2)nc2sc3cc(O)ccc3c12`, the growth in the assay on T-47D breast was 93%; with BT-549 breast it was 82.3%; with MDA-MB-435 melanoma, 85.9%; in the assay on SW-620 colon, 101%; in the assay with MCF7 breast it was 73.8%; with HCT-116 colon, 92.5%. Also, the growth in the assay with HCC-2998 colon is 95.9%; with KM12 colon it was 87.6%.
Take `O=C(O)CCN1C(=O)/C(=C/C(Cl)=C/c2ccccc2)SC1=S`: the growth was 28.8% with T-47D breast; 16.9% in the assay with BT-549 breast; -63.4% (active) with MDA-MB-435 melanoma; 7.78% (active) in the assay with SW-620 colon; 15.7% with MCF7 breast; -19% (active) in the assay on HCT-116 colon. In addition, the results for the growth in the assay on HCC-2998 colon and in the assay with KM12 colon were 4.75% (active) and 15.3%, respectively.
`COc1cc(/C=C/C(=O)c2ccc(F)cc2)ccc1OCCCCOc1ccc(/C=C/C(=O)c2c(C)nc3ccccc3c2C)cc1OC`: the growth in the assay with T-47D breast was 92.7%; with BT-549 breast, 154%; in the assay with MDA-MB-435 melanoma, 94.4%; in the assay on SW-620 colon it was 102%; in the assay on MCF7 breast it was 80.1%; in the assay with HCT-116 colon, 90.8%. Moreover, the growth in the assay on HCC-2998 colon was 100%; in the assay on KM12 colon it was 111%.
On to `CC/C(=C(/c1ccc(Cl)cc1)c1ccc(OCCN2CCCCC2)cc1)c1ccc(OC)cc1`, for which the growth is 32.3% in the assay with T-47D breast; 78.2% in the assay with BT-549 breast; 65.6% in the assay on MDA-MB-435 melanoma; 39.1% with SW-620 colon; 15.3% in the assay on MCF7 breast; 46.9% in the assay on HCT-116 colon. Besides, the growth in the assay on HCC-2998 colon was 71%; with KM12 colon, 39.1%.
Take `CC/C(=C(/c1ccc(Cl)cc1)c1ccc(OCCN(C)C)cc1)c1ccc(Cl)cc1`: the growth in the assay with T-47D breast is 58.4%; in the assay on BT-549 breast, 82.7%; in the assay with MDA-MB-435 melanoma it was 73.1%; in the assay on SW-620 colon, 55.8%; in the assay on MCF7 breast, 20.5%; in the assay with HCT-116 colon, 56.7%. Also, the growth with HCC-2998 colon was 46.9%; in the assay on KM12 colon, 56.6%.
`N#CC1=C(N)Oc2c(ccc3ccccc23)C1c1ccccc1` (configuration not stated): the growth with T-47D breast was 63.5%; in the assay on BT-549 breast, -16.5% (active); in the assay on MDA-MB-435 melanoma it was -38.9% (active); in the assay with SW-620 colon it was 28.2%; with MCF7 breast, 11.1%; in the assay with HCT-116 colon, 3.37% (active). The growth in the assay with HCC-2998 colon is -4.65% (active); in the assay with KM12 colon, 14.7%.
In the case of `C=CCn1c(C)nc2ccc(Nc3nc(Nc4ccc5nc(C)n(CC=C)c5c4)c4ccccc4n3)cc21`, the growth is -91% (active) in the assay with T-47D breast; 72.1% in the assay with BT-549 breast; -78% (active) in the assay with MDA-MB-435 melanoma; -80.5% (active) in the assay on SW-620 colon; -87.9% (active) in the assay on MCF7 breast; -97.8% (active) in the assay on HCT-116 colon. The growth in the assay on HCC-2998 colon is -52.7% (active); with KM12 colon, -84.8% (active).
Turning to `Cc1cc(C)c2c(c1)N(C)c1ncnc(-n3cnc4cc(C)ccc43)c1CC2C` (configuration not stated), the growth was 28.8% in the assay on T-47D breast; 29.8% with BT-549 breast; 8.39% (active) in the assay with MDA-MB-435 melanoma; 21.4% with SW-620 colon; 17.1% in the assay on MCF7 breast; 11.1% with HCT-116 colon. Also, the results for the growth in the assay on HCC-2998 colon and in the assay with KM12 colon were 52.1% and 22.7%, respectively.
On to `CC(=O)Oc1ccc(C)cc1C`, for which the growth in the assay with T-47D breast was 97.9%; with BT-549 breast, 90.8%; with MDA-MB-435 melanoma, 113%; in the assay with SW-620 colon it was 108%; with MCF7 breast, 77.7%; in the assay on HCT-116 colon it was 98.3%. Moreover, the figures for the growth in the assay with HCC-2998 colon and with KM12 colon were 112% and 103%, respectively.
For the compound `CN1CCc2nc3sc(C(N)=O)c(N)c3c(-c3cccs3)c2C1`, the growth with T-47D breast was 42.9%; with BT-549 breast it was 10.7%; in the assay with MDA-MB-435 melanoma, 29.6%; with SW-620 colon, 35%; in the assay with MCF7 breast it was 12.6%; in the assay with HCT-116 colon it was 4.02% (active). Besides, the results for the growth with HCC-2998 colon and with KM12 colon were 53.5% and 6.55% (active), respectively.
Regarding `N#Cc1c(-c2ccc(Cl)cc2)c(C#N)c2c(C#N)c(N)nn2c1N`, the growth is 57% with T-47D breast; 75.5% with BT-549 breast; 95.4% in the assay on MDA-MB-435 melanoma; 94.7% with SW-620 colon; 81.3% in the assay on MCF7 breast; 96.1% in the assay on HCT-116 colon. The growth was 102% with HCC-2998 colon and 92.9% with KM12 colon.
In the case of `COC(=O)c1c(C)c2n(c1C)C(=O)C(c1ccccc1)=C2`, the growth in the assay with T-47D breast was 37.1%; in the assay on BT-549 breast, 51.2%; with MDA-MB-435 melanoma it was 78.1%; in the assay on SW-620 colon, 93%; in the assay with MCF7 breast, 39%; in the assay with HCT-116 colon it was 74.2%. For the same compound, the growth was 75.1% in the assay on HCC-2998 colon and 78.2% with KM12 colon.
